Experimental data: PubChem BioAssay (EPA / NIEHS)
Activity calls are given as the source filed them. The calls were made as follows: active = hit-call score of the fitted dose curve at least 0.9, where 1 is the maximum; inactive = score below 0.9.

Assays:
[1] = ATG_E_Box_CIS: Attagene CIS-FACTORIAL HepG2 Assay for human Enhancer Box (E-box) (AID 2282936); conditions: HepG2 E-box cis-reporter transcription, actives raise or lower the signal
Summary of the method: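 HepG2 cells transiently transfected with multiplexed cis-element reporter units, dosed 24 h; reporter mRNA quantified by RT-PCR, 6-FAM labelling, HpaI digestion and capillary electrophoresis. E-box (USF1) signal fitted bidirectionally vs DMSO.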

[2] = ATG_M_61_CIS: Attagene CIS-FACTORIAL HepG2 Assay for M61 Transcription Factor (Internal Marker) (AID 2282937); conditions: HepG2 Attagene CIS-FACTORIAL M61 internal marker reporter; actives raise or lower the signal
Summary of the method: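 Transfect HepG2 with MRTUs; dose 24 h; isolate RNA; reverse-transcribe with DNase I treatment; PCR-amplify, FAM-label and cut with HpaI for 2 h at 37 C; resolve by CE. Bidirectional fitting against DMSO.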

[3] = ATG_EGR_CIS: Attagene CIS-FACTORIAL HepG2 Assay for human Early Growth Response 1 (EGR1) (AID 2282938); conditions: HepG2 Attagene CIS-FACTORIAL EGR reporter mRNA; actives raise or lower the signal
Summary of the method: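 After a 24 h treatment of transiently transfected HepG2 cells, total RNA was reverse-transcribed and reporter sequences PCR-amplified, labelled and run on capillary electrophoresis. Reporters sit under cis-regulatory promoters sensing endogenous factors.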

[4] = ATG_M_19_CIS: Attagene CIS-FACTORIAL HepG2 Assay for M19 Transcription Factor (Internal Marker) (AID 2282939); conditions: HepG2 Attagene CIS-FACTORIAL M19 internal marker reporter; actives raise or lower the signal
Summary of the method: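 In this multiplexed cell assay, transiently transfected HepG2 reporter units report endogenous transcription-factor activity; after 24 hours of treatment, labelled reporter cDNA fragments are quantified by capillary electrophoresis and fitted bidirectionally against DMSO.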

[5] = ATG_ERE_CIS: Attagene CIS-FACTORIAL HepG2 Assay for Estrogen Response Element (ERE) (AID 2282940); conditions: HepG2 ERE cis-reporter, Attagene RNA transcript; actives raise or lower the signal
Summary of the method: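 Measuring endogenous transcription factor output, the assay doses transfected HepG2 cells for 24 hours and quantifies reporter transcripts by fluorescent RT-PCR and capillary electrophoresis, with DMSO as baseline.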

[6] = ATG_Ets_CIS: Attagene CIS-FACTORIAL HepG2 Assay for human Erythroblast Transformation Specific (ETS) (AID 2282941); conditions: HepG2 ETS cis-reporter transcription, actives raise or lower the signal
Summary of the method: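 HepG2 cells transiently transfected with cis-promoter reporter transcription units were dosed for 24 h; reporter mRNA was measured by RT-PCR, 6-FAM primer extension, HpaI digestion and capillary electrophoresis, with bidirectional fitting against DMSO baseline.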

[7] = molecular target: Hepatocyte nuclear factor 3-beta (Homo sapiens) (UniProt Q9Y261); assay: ATG_FoxA2_CIS: Attagene CIS-FACTORIAL HepG2 Assay for human Forkhead box A2 (FOXA2) (AID 2282942); conditions: HepG2 cis-reporter transcription factor activity, 24 h; actives raise or lower the signal
Chain of Hepatocyte nuclear factor 3-beta (Homo sapiens) (Q9Y261 whole entry, looked up): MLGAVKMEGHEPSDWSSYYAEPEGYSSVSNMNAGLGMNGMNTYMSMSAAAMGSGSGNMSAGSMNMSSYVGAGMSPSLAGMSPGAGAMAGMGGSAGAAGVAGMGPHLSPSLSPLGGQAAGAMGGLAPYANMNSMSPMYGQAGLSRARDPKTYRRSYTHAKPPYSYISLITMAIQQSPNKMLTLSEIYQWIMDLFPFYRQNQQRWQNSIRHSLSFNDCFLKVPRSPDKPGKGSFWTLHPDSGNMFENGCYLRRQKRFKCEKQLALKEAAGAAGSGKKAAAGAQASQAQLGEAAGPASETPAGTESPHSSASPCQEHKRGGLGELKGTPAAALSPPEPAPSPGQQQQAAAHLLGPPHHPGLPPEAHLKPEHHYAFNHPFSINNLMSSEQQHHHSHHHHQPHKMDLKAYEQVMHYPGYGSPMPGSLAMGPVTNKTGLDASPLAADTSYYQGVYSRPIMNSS
Summary of the method: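 24 h dosing of HepG2 bearing cis-reporter constructs; mRNA readout by RT-PCR/CE fluorescence; bidirectional fit, DMSO baseline.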

[8] = ATG_FoxO_CIS: Attagene CIS-FACTORIAL HepG2 Assay for human Forkhead box O (FoxO) (AID 2282943); conditions: HepG2 Attagene cis-reporter, FoxO element, mRNA; actives raise or lower the signal
Summary of the method: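 HepG2 cells transiently transfected with cis-element-driven reporter units report endogenous FoxO activity. After 24 h chemical exposure, reporter mRNA quantified by RT-PCR, fluorescent labeling, HpaI digestion and capillary electrophoresis; bidirectional fit versus DMSO.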

[9] = ATG_GATA_CIS: Attagene CIS-FACTORIAL HepG2 Assay for human GATA Binding Protein (AID 2282944); conditions: HepG2 GATA cis-element reporter, Attagene multiplex mRNA; actives raise or lower the signal
Summary of the method: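 Measures endogenous transcription factor-driven reporter mRNA in HepG2 cells transiently carrying cis-regulated constructs. 24 h dosing; RNA via oligo(dT) reverse transcription, PCR, HpaI digestion, capillary electrophoresis; fitted relative to DMSO.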

[10] = ATG_GLI_CIS: Attagene CIS-FACTORIAL HepG2 Assay for human Zinc Finger Protein GLI1 (AID 2282945); conditions: HepG2, Attagene cis-factorial reporter mRNA, GLI element; actives raise or lower the signal
Summary of the method: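 Transiently transfected HepG2 cells report endogenous transcription factor activity via cis-element-driven reporter units. After 24 h compound exposure, reporter mRNA was measured by RT-PCR with capillary electrophoresis; bidirectional fitting against DMSO baseline.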

[11] = molecular target: Bile acid receptor (Homo sapiens) (UniProt Q96RI1); assay: ATG_IR1_CIS: Attagene CIS-FACTORIAL HepG2 Assay for human Nuclear Receptor Subfamily 1 Group H Member 4 (NR1H4), IR1 submotif (AID 2282946); conditions: IR1 reporter transcription, actives raise or lower the signal
Chain of Bile acid receptor (Homo sapiens) (Q96RI1 whole entry, looked up): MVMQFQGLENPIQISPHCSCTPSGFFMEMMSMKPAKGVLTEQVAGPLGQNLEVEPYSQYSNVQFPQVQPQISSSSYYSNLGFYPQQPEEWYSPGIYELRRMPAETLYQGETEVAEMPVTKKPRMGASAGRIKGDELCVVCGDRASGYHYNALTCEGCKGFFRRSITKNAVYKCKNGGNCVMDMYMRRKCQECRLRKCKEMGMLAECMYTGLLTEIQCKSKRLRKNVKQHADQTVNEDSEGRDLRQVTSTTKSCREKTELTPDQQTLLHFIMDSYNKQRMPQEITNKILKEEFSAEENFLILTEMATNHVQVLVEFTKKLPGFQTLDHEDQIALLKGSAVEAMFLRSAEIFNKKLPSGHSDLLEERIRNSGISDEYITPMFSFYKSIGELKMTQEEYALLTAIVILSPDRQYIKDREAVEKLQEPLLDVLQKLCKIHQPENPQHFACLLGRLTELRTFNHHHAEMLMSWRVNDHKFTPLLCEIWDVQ
Summary of the method: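 HepG2 cells transiently transfected with multiple cis-promoter-driven reporter units to measure endogenous transcription factor activity; 24 h exposure. Reporter mRNA read by RT-PCR, FAM labelling, HpaI digestion and capillary electrophoresis. Bidirectional fit versus DMSO.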

[12] = ATG_GRE_CIS: Attagene CIS-FACTORIAL HepG2 Assay for human Glucocorticoid Response Elements (GRE) (AID 2282947); conditions: HepG2 GRE cis-reporter, Attagene multiplex mRNA; actives raise or lower the signal
Summary of the method: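 Transiently transfected HepG2 cells carrying GRE cis-reporter units (endogenous TF activity) dosed 24 h; reporter mRNA quantified by RT-PCR, 6-FAM labelling, HpaI digestion and capillary electrophoresis. Bidirectional fit versus DMSO baseline.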

[13] = ATG_ISRE_CIS: Attagene CIS-FACTORIAL HepG2 Assay for human Interferon Regulatory Factor 1 (IRF1) binding to an Interferon-Stimulated Response Element (ISRE) (AID 2282948); conditions: HepG2 ISRE cis-reporter (Attagene), mRNA transcription readout; actives raise or lower the signal
Summary of the method: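 HepG2 cells transiently transfected with multiplexed cis-promoter reporter units; after 24 h compound exposure, reporter mRNA quantified by RT-PCR, FAM labelling, HpaI digestion and capillary electrophoresis. Bidirectional fit versus DMSO baseline.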

[14] = ATG_M_32_CIS: Attagene CIS-FACTORIAL HepG2 Assay for M32 Transcription Factor (Internal Marker) (AID 2282949); conditions: HepG2 Attagene cis-factorial M32 reporter, mRNA; actives raise or lower the signal;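 also: background control marker of the multiplexed CIS panel rather than a real target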
Summary of the method: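 Fluorescent capillary electrophoresis peaks of HpaI-digested, FAM-labelled RT-PCR reporter products give the signal. Source: transiently transfected human liver HepG2 cells, 24 h after chemical dosing; bidirectional fitting against DMSO.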

[15] = molecular target: Hypoxia-inducible factor 1-alpha (Homo sapiens) (UniProt Q16665); assay: ATG_HIF1a_CIS: Attagene CIS-FACTORIAL HepG2 Assay for human Hypoxia Inducible Factor 1 (HIF1A) (AID 2282951); conditions: HepG2 Attagene cis-factorial HIF1a reporter transcription; actives raise or lower the signal
Chain of Hypoxia-inducible factor 1-alpha (Homo sapiens) (Q16665 whole entry, looked up): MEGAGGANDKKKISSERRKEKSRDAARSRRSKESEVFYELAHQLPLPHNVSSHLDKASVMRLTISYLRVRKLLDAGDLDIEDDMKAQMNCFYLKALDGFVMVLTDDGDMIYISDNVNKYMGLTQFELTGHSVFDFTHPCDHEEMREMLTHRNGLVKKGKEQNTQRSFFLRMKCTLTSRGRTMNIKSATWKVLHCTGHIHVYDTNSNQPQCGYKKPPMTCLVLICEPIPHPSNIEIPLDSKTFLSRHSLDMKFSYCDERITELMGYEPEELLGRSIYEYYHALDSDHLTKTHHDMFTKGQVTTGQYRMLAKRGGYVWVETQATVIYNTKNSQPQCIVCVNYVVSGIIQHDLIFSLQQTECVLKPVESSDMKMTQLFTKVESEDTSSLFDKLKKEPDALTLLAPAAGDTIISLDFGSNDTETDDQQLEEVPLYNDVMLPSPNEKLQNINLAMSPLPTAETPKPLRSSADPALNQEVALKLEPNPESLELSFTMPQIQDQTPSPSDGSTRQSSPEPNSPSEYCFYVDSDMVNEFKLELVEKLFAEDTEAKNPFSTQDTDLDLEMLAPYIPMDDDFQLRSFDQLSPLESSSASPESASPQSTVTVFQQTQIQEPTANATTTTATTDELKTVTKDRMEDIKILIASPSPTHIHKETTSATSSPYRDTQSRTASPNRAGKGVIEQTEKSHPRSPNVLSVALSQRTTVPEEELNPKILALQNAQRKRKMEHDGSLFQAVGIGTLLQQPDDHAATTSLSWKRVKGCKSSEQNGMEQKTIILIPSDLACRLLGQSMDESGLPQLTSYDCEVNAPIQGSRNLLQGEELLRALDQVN
Summary of the method: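 After 24 h chemical exposure of reporter-transfected HepG2 cells, reporter cDNA was PCR-amplified, labelled by 6-FAM primer extension (2 min 95 C, 20 s 68 C, 10 min 72 C), HpaI-cut (2 h, 37 C) and analysed by CE.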

[16] = molecular target: Heat shock factor protein 1 (Homo sapiens) (UniProt Q00613); assay: ATG_HSE_CIS: Attagene CIS-FACTORIAL HepG2 Assay for human Heat Shock Transcription Factor 1 (HSE) (AID 2282953); conditions: HepG2 HSE cis-reporter, Attagene RNA transcription; actives raise or lower the signal
Chain of Heat shock factor protein 1 (Homo sapiens) (Q00613 whole entry, looked up): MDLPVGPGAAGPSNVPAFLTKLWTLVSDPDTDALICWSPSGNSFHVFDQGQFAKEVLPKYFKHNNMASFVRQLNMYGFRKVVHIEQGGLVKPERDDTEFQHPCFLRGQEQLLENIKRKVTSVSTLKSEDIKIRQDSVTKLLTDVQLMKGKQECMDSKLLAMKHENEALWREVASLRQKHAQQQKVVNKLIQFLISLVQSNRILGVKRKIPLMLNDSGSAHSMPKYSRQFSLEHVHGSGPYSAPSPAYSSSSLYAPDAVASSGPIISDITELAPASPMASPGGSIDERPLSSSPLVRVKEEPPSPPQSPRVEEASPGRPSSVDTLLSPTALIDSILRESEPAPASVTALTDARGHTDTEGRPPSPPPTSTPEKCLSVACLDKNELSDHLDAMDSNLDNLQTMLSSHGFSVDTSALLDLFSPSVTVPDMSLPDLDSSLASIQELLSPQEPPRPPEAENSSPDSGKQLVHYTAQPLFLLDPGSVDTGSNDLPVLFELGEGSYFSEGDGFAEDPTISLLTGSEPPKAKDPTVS
Summary of the method: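 Using HepG2 with transfected cis-driven reporter constructs, compound effects on endogenous factor activity are scored as reporter mRNA change at 24 h. Detection: RT-PCR, HpaI digestion, capillary electrophoresis; bidirectional fitting to DMSO.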

[17] = ATG_MRE_CIS: Attagene CIS-FACTORIAL HepG2 Assay for human Metal Responsive Element (MRE) (AID 2282954); conditions: HepG2 MRE cis-reporter transcription, Attagene multiplex; actives raise or lower the signal
Summary of the method: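 HepG2 cells transiently transfected with cis-element-driven reporter units; mRNA measured 24 h after dosing. Reporter transcripts quantified by RT-PCR, FAM labelling, HpaI digestion and capillary electrophoresis; bidirectional fit versus DMSO.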

[18] = molecular target: Hepatocyte nuclear factor 6 (Homo sapiens) (UniProt Q9UBC0); assay: ATG_HNF6_CIS: Attagene CIS-FACTORIAL HepG2 Assay for human Hepatocyte Nuclear Factor 6 (HNF6) (AID 2282952); conditions: HepG2 Attagene cis-factorial HNF6 reporter transcription; actives raise or lower the signal
Chain of Hepatocyte nuclear factor 6 (Homo sapiens) (Q9UBC0 whole entry, looked up): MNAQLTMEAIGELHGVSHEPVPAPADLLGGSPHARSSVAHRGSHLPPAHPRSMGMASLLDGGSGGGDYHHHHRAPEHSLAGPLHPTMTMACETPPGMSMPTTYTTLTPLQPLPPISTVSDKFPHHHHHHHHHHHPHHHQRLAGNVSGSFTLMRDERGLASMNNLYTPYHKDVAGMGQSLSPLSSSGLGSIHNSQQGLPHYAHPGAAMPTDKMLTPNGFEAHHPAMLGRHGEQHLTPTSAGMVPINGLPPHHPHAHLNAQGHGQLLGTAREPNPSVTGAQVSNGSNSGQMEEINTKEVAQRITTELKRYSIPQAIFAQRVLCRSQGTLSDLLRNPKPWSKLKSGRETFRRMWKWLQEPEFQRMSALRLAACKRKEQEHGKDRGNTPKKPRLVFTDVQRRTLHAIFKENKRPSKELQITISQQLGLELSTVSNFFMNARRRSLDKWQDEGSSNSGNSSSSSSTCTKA
Summary of the method: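 HepG2 cells transiently transfected with cis-element-driven multiple reporter transcription units, dosed 24 h; reporter mRNA quantified by RT-PCR, FAM primer extension, HpaI digestion and capillary electrophoresis; bidirectional fit versus DMSO baseline.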

[19] = ATG_PBREM_CIS: Attagene CIS-FACTORIAL HepG2 Assay for human Phenobarbital-responsive Enhancer Module (PBREM) (AID 2282955); conditions: HepG2 PBREM cis-reporter, Attagene multiplexed transcription; actives raise or lower the signal
Summary of the method: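 Measures endogenous factor action on a phenobarbital-responsive enhancer module. HepG2 transiently carrying cis reporters, 24 h treatment, mRNA read-out by RT-PCR plus capillary electrophoresis.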

[20] = ATG_M_06_CIS: Attagene CIS-FACTORIAL HepG2 Assay for M06 Transcription Factor (Internal Marker) (AID 2282950); conditions: HepG2 Attagene CIS-FACTORIAL M06 internal marker reporter; actives raise or lower the signal
Summary of the method: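 One of many multiplexed endpoints: HepG2 reporter mRNA after 24 h dosing, detected by RT-PCR and capillary electrophoresis fluorescence; gain or loss of signal analysed against DMSO.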

Measured: AC50

CCCCCCCC(C)=O
not listed: [18] | [19] | [20]
inactive: all other assays above

CC[C@H]1OC(=O)[C@H](C)[C@@H](O[C@H]2C[C@@](C)(OC)[C@@H](O)[C@H](C)O2)[C@H](C)[C@@H](O[C@@H]2O[C@H](C)C[C@H](N(C)C)[C@H]2O)[C@](C)(O)C[C@@H](C)C(=NOCOCCOC)[C@H](C)[C@@H](O)[C@]1(C)O
active: [5] 37.6 µM
not listed: [14] | [19] | [20]
inactive: all other assays above

O=C(O)Cc1c(Cl)ccc(Cl)c1Cl
not listed: [12] | [14] | [20]
inactive: all other assays above

CCN(CCC#N)c1ccc(N=Nc2c(Cl)cc([N+](=O)[O-])cc2Cl)cc1
active: [15] 43.3 µM
not listed: [20]
inactive: all other assays above

O=C(Cl)c1cc(C(=O)Cl)cc(C(=O)Cl)c1
active: [1] 138 µM | [11] 153 µM
not listed: [12] | [16] | [19]
inactive: all other assays above

CCOC(=O)CC
not listed: [12] | [16]
inactive: all other assays above

Cc1cnc(NC(=O)C2=C(O)c3ccccc3S(=O)(=O)N2C)s1
not listed: [15] | [19] | [20]
inactive: all other assays above

C/C=C\C/C=C/CCCCCCCCOC(C)=O
active: [3] 100 µM | [11] 122 µM | [13] 155 µM | [16] 156 µM | [17] 100 µM
not listed: [12]
inactive: all other assays above
